In PubChem BioAssay (Tox21):
Records with an inconclusive call do not appear. The source made the active and inactive calls. Calls follow the shape of the full dose curve.

Experiment: qHTS assay for small molecule disruptors of the mitochondrial membrane potential - cell viability (AID 720634);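 also: human HepG2 liver cancer cells; nearly all actives have a fitted effect of over 20% in size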
Details: HepG2 viability, ATP luminescence (CellTiter-Glo), 1 h; series mostly up to 83.2 µM; activity change, negative = cytotoxicity: at the top concentration
Source text: U.S. Tox21 Program National Center for Advancing Translational Sciences [NCATS] NIH Chemical Genomics Center [NCGC] U.S. Environmental Protection Agency [EPA] National Institutes of Environmental Health Sciences [NIEHS] National Toxicology Program [NTP] U.S. Food and Drug Administration [FDA] Tox21 Assay Overview: Mitochondrial membrane potential (MMP), one of the parameters for mitochondrial function, is generated by mitochondrial electron transport chain that creates an electrochemical gradient by a series of redox reactions. This gradient drives the synthesis of ATP, a crucial molecule for various cellular processes. Measuring MMP in living cells is commonly used to assess the effect of chemicals on mitochondrial function; decreases in MMP can be detected using lipophilic cationic fluorescent dyes. […] The dye accumulates in the mitochondria of healthy cells as aggregates, with red fluorescence. The mitochondrial potential decreases and the dye could not accumulate in the mitochondria and remains in the cytoplasm in monomers, with green fluorescence. In addition to the mitochondrial potential assay, these cells were also used to test the cytotoxicity by determining the cell viability in the culture based on the quantitation of ATP present. The cytotoxicity was measured in the same assay well of MMP assay.
Tox21 Assay Protocol Summary: 2,000 HepG2 cells in 5 uL/well were dispensed into black, clear-bottom 1536-well plates using a Multidrop Combi (Thermo Scientific) dispenser. The assay plates were incubated for an overnight at 37 C to allow cells to attach to the wells, followed by the transfer of 23 nL compound or DMSO vehicle by a pin tool (Kalypsys). The plates were incubated for 1 hr at 37 C and 5% CO2, followed by the addition of 5 uL of 2X m-MPI dye into each well using Flying Reagent Dispenser (Aurora Discovery) and then CellTiter-Glo reagent was added at 4 uL/well and incubated 30 min at room temperature. Then luminescence intensity was quantified on a ViewLux CCD-based plate reader.
% is scaled to controls: 0 for no effect and ±100 for the full control effect.

| SMILES | activity change, negative = cytotoxicity | Potency |
| --- | --- | --- |
| CNC(=O)O/N=C(/CSC)C(C)(C)C | -10.1% (inactive) | – |
| BrCc1ccc(Br)cc1 | -15.9% (inactive) | – |
| CCOc1cc(OP(=S)(OC)OC)nc(CC)n1 | -9.6% (inactive) | – |
| COc1ccc2c(C(=O)c3ccc(Cl)cc3)c(C)n(CC(=O)O)c2c1 | -7.1% (inactive) | – |
| CCc1cc(OC)c(C[C@H](C)N)cc1OC | -2.02% [at 95.3 µM] (inactive) | – |
| CCN[C@@H](C)Cc1ccccc1 | 17.9% [at 95.3 µM] (inactive) | – |
| O=C(O)c1c(Cl)ccc2cc(Cl)cnc12 | 9.82% (inactive) | – |
| ClC(Cl)(Cl)Cl | – | inactive |
| c1cncc([C@@H]2CCCCN2)c1 | 11.3% (inactive) | – |
| C=CC1(C)OC(=O)N(c2cc(Cl)cc(Cl)c2)C1=O (stereo not given) | -16.8% (inactive) | – |
| CCOC1Oc2ccc(OS(C)(=O)=O)cc2C1(C)C (stereo not given) | -6.39% (inactive) | – |
| COc1cccc(C=O)c1 | 9.78% (inactive) | – |
| BrCCc1ccccc1 | -7.64% [at 95.3 µM] (inactive) | – |
| CN(C)CCN(C)C | 6.48% (inactive) | – |
| CS(=O)(=O)c1ccc(C(=O)C2C(=O)CCCC2=O)c(Cl)c1COCC(F)(F)F | 5.04% (inactive) | – |
| NC1(c2ccccc2)CCCCC1 | 1.33% (inactive) | – |
| O=C(Cl)CCl | -4.41% [at 95.3 µM] (inactive) | – |
| O=C(NC(O)C(Cl)(Cl)Cl)NC(O)C(Cl)(Cl)Cl (stereo not given) | -1.44% (inactive) | – |
| CC(C)(C)C(=O)Cl | 6.54% [at 95.3 µM] (inactive) | – |
| C[C@H](CN1CCOCC1)C(C(=O)N1CCCC1)(c1ccccc1)c1ccccc1 | -1.93% [at 95.3 µM] (inactive) | – |

| SMILES | activity change, negative = cytotoxicity | Potency |
| --- | --- | --- |
| C=CCc1cc(OC)c2c(c1)OCO2 | 5.35% [at 95.3 µM] (inactive) | – |
| CC(C)[C@]12CC(=O)[C@H](C)[C@H]1C2 | -4.22% (inactive) | – |
| Clc1cc2c(cc1Cl)Oc1cc(Cl)c(Cl)cc1O2 | 5.89% [at 0.33 µM] (inactive) | – |
| CN=CNc1ccc(C)cc1C | 12.1% (inactive) | – |
| O=C(O)CBr | 10.3% (inactive) | – |
| O=S1(=O)OCCO1 | 7.63% [at 95.3 µM] (inactive) | – |
| CCOC(=O)N(C)N=O | 10.4% (inactive) | – |
| [P]#[In] | 18.5% (inactive) | – |
| C/C(=N\NC(=O)Nc1cc(F)cc(F)c1)c1ncccc1C(=O)O | 16.8% (inactive) | – |
| CCCCCCC(=O)CCCCCC/C=C/C[C@@H](O)[C@H](O)[C@@](N)(CO)C(=O)O | – | inactive |
| C=CC(=O)OCCN(C)C | -5.66% (inactive) | – |
| CCCCS(=O)(=O)Cl | 10.3% (inactive) | – |
| N#CN | – | inactive |
| Cc1ccc(S(=O)(=O)N[C@@H](CCCCN)C(=O)CCl)cc1 | 41.2% (inactive) | – |
| NNCc1ccccc1 | -21.3% [at 95.3 µM] (inactive) | – |
| CCCOC(=O)Cc1ccc(OCC(=O)N(CC)CC)c(OC)c1 | -21.6% (inactive) | – |
| O=C(Cl)C(Cl)Cl | 6.42% (inactive) | – |
| CC[C@@H](CO)NC(=O)[C@@H]1C=C2c3cccc4[nH]cc(c34)C[C@H]2N(C)C1 | 7.79% (inactive) | – |
| C=CCCC#N | 2.89% (inactive) | – |
| C#CCOC(=O)/C=C(C)/C=C/CC(C)CCCC(C)C (stereo not given) | -10.5% (inactive) | – |
